Source: PubChem BioAssay (EPA / NIEHS)
Where “and” joins values, the source holds several entries; their conditions need not be identical. Identical values can stand only once. Inconclusive results are not listed. Where a structure was tested more than once in an assay, its records may differ in their call. Calls of active or inactive are those of the source. How the source made its calls, unless noted: active means hit-call score of the fitted dose curve at least 0.9, where 1 is the maximum; inactive means score below 0.9.

Legend:
[1] = target: Retinoic acid receptor RXR-alpha (Homo sapiens) (UniProt P19793); assay: ATG_RXRa_TRANS: Attagene TRANS-FACTORIAL HepG2 Assay for human Retinoid X Receptor alpha (RXRa) (AID 2283012; active means hit-call score of the fitted dose curve at least 0.9, where 1 is the maximum)
Retinoic acid receptor RXR-alpha (Homo sapiens), sequence (P19793 whole entry, looked up, the tested form may be a part): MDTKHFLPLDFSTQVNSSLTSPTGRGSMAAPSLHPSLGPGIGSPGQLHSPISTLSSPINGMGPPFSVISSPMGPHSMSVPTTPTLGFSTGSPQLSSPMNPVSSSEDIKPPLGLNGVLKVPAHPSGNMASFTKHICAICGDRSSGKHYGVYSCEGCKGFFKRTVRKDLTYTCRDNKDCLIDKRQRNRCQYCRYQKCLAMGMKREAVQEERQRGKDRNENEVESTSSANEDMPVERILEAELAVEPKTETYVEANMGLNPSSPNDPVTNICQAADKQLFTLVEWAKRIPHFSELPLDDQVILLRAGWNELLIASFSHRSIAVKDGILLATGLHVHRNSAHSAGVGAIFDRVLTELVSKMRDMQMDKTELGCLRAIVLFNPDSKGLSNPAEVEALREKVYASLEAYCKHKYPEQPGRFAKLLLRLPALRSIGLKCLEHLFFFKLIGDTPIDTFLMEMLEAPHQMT
In short: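 Read-out: fluorescent reporter-transcript fragments quantified by capillary electrophoresis after RT-PCR. Transiently transfected HepG2 cells carrying GAL4-UAS reporters and NR-GAL4 chimeras were exposed to chemical for 24 h; activity scored as increase over DMSO.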

[2] = target: human Retinoid X Receptor beta (RXRb), RXRB (gene 6257) (UniProt P28702); assay: ATG_RXRb_TRANS: Attagene TRANS-FACTORIAL HepG2 Assay for human Retinoid X Receptor beta (RXRb) (AID 2283013; active means hit-call score of the fitted dose curve at least 0.9, where 1 is the maximum)
human Retinoid X Receptor beta (RXRb), RXRB (gene 6257), sequence (P28702 whole entry, looked up, the tested form may be a part): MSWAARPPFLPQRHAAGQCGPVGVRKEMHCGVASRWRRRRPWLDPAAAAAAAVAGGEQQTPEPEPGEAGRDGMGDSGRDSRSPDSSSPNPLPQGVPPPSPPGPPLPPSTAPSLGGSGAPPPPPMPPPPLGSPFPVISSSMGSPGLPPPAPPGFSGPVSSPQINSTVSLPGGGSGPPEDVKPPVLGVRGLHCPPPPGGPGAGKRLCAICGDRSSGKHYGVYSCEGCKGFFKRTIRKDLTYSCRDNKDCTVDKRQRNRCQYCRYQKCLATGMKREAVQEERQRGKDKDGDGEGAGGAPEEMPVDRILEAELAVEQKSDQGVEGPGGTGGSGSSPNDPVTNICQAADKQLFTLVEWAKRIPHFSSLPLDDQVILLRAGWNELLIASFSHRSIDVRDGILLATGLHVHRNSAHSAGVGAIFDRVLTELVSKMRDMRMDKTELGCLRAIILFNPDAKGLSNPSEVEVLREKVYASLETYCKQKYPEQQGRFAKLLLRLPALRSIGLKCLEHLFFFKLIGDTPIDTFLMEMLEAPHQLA
In short: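 Read-out: reporter mRNA induction via RT-PCR plus capillary electrophoresis fluorescence, analysed as signal increase relative to DMSO. Cells were human HepG2, transiently transfected with GAL4-UAS reporter constructs and chimeric receptor-Gal4 fusions, dosed for 24 h.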

[3] = target: human Thyroid Receptor alpha (THRa1), THRA (gene 7067) (UniProt P10827); assay: ATG_THRa1_TRANS: Attagene TRANS-FACTORIAL HepG2 Assay for human Thyroid Receptor alpha (THRa1) (AID 2283014; active means hit-call score of the fitted dose curve at least 0.9, where 1 is the maximum)
human Thyroid Receptor alpha (THRa1), THRA (gene 7067), sequence (P10827 whole entry, looked up, the tested form may be a part): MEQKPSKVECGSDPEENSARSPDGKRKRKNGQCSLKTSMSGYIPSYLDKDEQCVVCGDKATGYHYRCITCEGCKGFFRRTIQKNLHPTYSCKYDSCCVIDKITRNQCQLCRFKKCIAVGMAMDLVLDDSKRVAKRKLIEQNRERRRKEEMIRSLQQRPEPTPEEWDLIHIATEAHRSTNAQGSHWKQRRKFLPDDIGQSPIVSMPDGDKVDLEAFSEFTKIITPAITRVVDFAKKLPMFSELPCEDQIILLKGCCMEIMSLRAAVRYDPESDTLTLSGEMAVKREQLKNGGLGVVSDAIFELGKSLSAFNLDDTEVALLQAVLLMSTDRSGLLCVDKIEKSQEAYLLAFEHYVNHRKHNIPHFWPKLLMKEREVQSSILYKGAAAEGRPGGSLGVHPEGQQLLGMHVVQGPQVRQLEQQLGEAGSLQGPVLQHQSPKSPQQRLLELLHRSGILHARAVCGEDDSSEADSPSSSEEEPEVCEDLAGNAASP
In short: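 Measured here is mRNA from a GAL4-UAS reporter in transfected HepG2 cells carrying a Gal4-fused receptor, 24 h post-dose. DMSO served as negative control and baseline.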

[4] = read-out: E-selectin (Homo sapiens) (UniProt P16581); assay: BSK_3C_Eselectin: BioMAP Diversity Plus: 3C Assay for Eselectin Biomarker Activity (AID 2283015); settings: primary human endothelial cells (HUVEC); actives raise or lower the signal
In short: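 Endpoint derived by bidirectional fitting against DMSO vehicle; signal is ELISA-detected E-selectin from primary HUVEC at 24 h post-dosing, with parallel SRB staining (0.1% SRB, 560 nm) flagging cytotoxicity.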

[5] = read-out: Interleukin-1 alpha (IL1a), IL1A (gene 3552); assay: BSK_BE3C_IL1a: BioMAP Diversity Plus: BE3C Assay for Interleukin-1 alpha (IL1a) Biomarker Activity (AID 2283016); settings: primary human bronchial epithelial cells; actives raise or lower the signal
In short: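 ELISA read-out of IL-1a from human lung bronchial epithelial primary cells, 24 h post-dose. Gain or loss of signal fitted relative to DMSO negative control.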

[6] = read-out: Monocyte Chemoattractant Protein-1 (MCP1), CCL2 (gene 6347); assay: BSK_3C_MCP1: BioMAP Diversity Plus: 3C Assay for Monocyte Chemoattractant Protein-1 (MCP1) Biomarker Activity (AID 2283017); settings: primary human endothelial cells (HUVEC); actives raise or lower the signal
In short: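 Using human vascular primary endothelium, researchers measured MCP-1 by ELISA 24 h after treatment, with DMSO serving as negative control for bidirectional fitting.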

[7] = read-out: Monocyte Chemoattractant Protein-1 (MCP1), CCL2 (gene 6347); assay: BSK_4H_MCP1: BioMAP Diversity Plus: 4H Assay for Monocyte Chemoattractant Protein-1 (MCP1) Biomarker Activity (AID 2283018); settings: primary human endothelial cells (HUVEC); actives raise or lower the signal
In short: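 HUVEC primary cells, 24 h post-dose, MCP-1 by ELISA. Gain or loss of signal fitted bidirectionally vs DMSO baseline. Cytotoxicity: SRB stain (0.1% after 10% TCA fixation), read 560 nm, parallel cultures.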

[8] = read-out: Human Leukocyte Antigen - DR isotype (HLADR), HLA-DRA (gene 3122); assay: BSK_3C_HLADR: BioMAP Diversity Plus: 3C Assay for Human Leukocyte Antigen - DR isotype (HLADR) Biomarker Activity (AID 2283019); settings: primary human endothelial cells (HUVEC); actives raise or lower the signal
In short: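 Compound added to primary HUVEC cultures, 24 h incubation, then HLA-DR determined by ELISA; endpoint derived by bidirectional fitting relative to DMSO negative control.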

[9] = read-out: Interleukin-8 (IL8), CXCL8 (gene 3576); assay: BSK_3C_IL8: BioMAP Diversity Plus: 3C Assay for Interleukin-8 (IL8) Biomarker Activity (AID 2283020); settings: primary human endothelial cells (HUVEC); actives raise or lower the signal
In short: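 HUVEC, 3C stimulation; 24 h compound exposure; IL-8 read by ELISA; gain or loss of signal fitted relative to DMSO control.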

[10] = read-out: Monokine induced gamma interferon (MIG), CXCL9 (gene 4283); assay: BSK_3C_MIG: BioMAP Diversity Plus: 3C Assay for Monokine induced gamma interferon (MIG) Biomarker Activity (AID 2283021); settings: primary human endothelial cells (HUVEC); actives raise or lower the signal;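 on AC50: MIG protein level measured by immunoassay in the treated endothelial cultures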
In short: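 HUVEC, 3C system; 24 h chemical exposure; MIG by ELISA; bidirectional fit vs DMSO baseline.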

[11] = target: human Vitamin D Receptor (VDR), VDR (gene 7421) (UniProt P11473); assay: ATG_VDR_TRANS: Attagene TRANS-FACTORIAL HepG2 Assay for human Vitamin D Receptor (VDR) (AID 2283022; active means hit-call score of the fitted dose curve at least 0.9, where 1 is the maximum)
human Vitamin D Receptor (VDR), VDR (gene 7421), sequence (P11473 whole entry, looked up): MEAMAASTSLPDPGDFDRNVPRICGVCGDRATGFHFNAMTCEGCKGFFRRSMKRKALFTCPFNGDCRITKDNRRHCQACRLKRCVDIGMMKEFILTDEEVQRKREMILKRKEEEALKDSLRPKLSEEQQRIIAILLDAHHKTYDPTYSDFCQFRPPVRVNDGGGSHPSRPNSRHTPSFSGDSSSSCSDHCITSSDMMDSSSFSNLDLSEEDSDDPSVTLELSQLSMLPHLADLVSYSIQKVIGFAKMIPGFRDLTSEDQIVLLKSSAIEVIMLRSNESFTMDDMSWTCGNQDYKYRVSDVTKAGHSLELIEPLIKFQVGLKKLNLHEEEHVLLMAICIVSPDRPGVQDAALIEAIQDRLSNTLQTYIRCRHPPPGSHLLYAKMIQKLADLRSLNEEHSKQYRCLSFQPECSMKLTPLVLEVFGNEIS
In short: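 Multiplexed TRANS reporter in HepG2; 24 h treatment; reporter mRNA by RT-PCR plus capillary electrophoresis; upregulation scored relative to DMSO.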

[12] = BSK_3C_SRB: Viability Assessment in the BioMAP Diversity Plus: 3C Assay (AID 2283023); settings: primary human endothelial cells (HUVEC);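 further: cells read 24 h after compound dosing; fitted both ways against DMSO so a hit may be signal rise or drop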
In short: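 Overt cytotoxicity is gauged in parallel confluent HUVEC cultures by SRB total-protein staining at the time of biomarker measurement, 24 h after dosing. Gain or loss of signal is fitted versus DMSO.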

[13] = read-out: Matrix Metallopeptidase 1 (MMP1), MMP1 (gene 4312); assay: BSK_BE3C_MMP1: BioMAP Diversity Plus: BE3C Assay for Matrix Metallopeptidase 1 (MMP1) Biomarker Activity (AID 2283024); settings: primary human bronchial epithelial cells; actives raise or lower the signal
In short: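 ELISA read-out of MMP1 in human lung bronchial epithelial primary cultures, 24 h post-dose; bidirectional curve fit vs DMSO baseline, gain or loss of signal scored.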

[14] = BSK_3C_Vis: BioMAP Diversity Plus: 3C Assay for Morphology Visualization (AID 2283025); settings: primary human endothelial cells (HUVEC);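 further: fitted both ways so gain or loss versus DMSO counts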;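 on AC50: light microscopy image of cell morphology used as background control; cells imaged 24 h after dosing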
In short: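 HUVEC, 3C system; light microscopy of morphology at 24 h post-dose. Bidirectional fit vs DMSO baseline. Secondary readout, background-control function.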

[15] = read-out: Pselectin, SELP (gene 6403); assay: BSK_4H_Pselectin: BioMAP Diversity Plus: 4H Assay for Pselectin Biomarker Activity (AID 2283026); settings: primary human endothelial cells (HUVEC); actives raise or lower the signal
In short: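 HUVEC, 24 h chemical exposure; P-selectin read by ELISA. Bidirectional curve fit vs DMSO baseline; gain or loss of signal scored.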

[16] = BSK_4H_SRB: Viability Assessment in the BioMAP Diversity Plus: 4H Assay (AID 2283027); settings: primary human endothelial cells (HUVEC);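 further: cells exposed to compound for 24 h before staining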;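 on AC50: curves fitted both ways versus DMSO so AC50 may be loss or gain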
In short: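 HUVEC, 24 h post-dose; 10% TCA fix, 0.1% SRB stain, A560 nm. Total protein = overt cytotoxicity, parallel to biomarker read. Bidirectional fit vs DMSO baseline.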

[17] = BSK_BE3C_SRB: Viability Assessment in the BioMAP Diversity Plus: BE3C Assay (AID 2283028); settings: primary human bronchial epithelial cells;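 further: measured 24 h after chemical dosing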;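 on AC50: fitted both ways so AC50 may mark signal gain or loss versus DMSO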
In short: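 SRB total-protein staining (0.1%, after TCA fixation) of chemically dosed human bronchial epithelial primary cells at 24 h; DMSO serves as the negative control for bidirectional curve fitting.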

[18] = read-out: Thrombomodulin, THBD (gene 7056); assay: BSK_3C_Thrombomodulin: BioMAP Diversity Plus: 3C Assay for Thrombomodulin Biomarker Activity (AID 2283029); settings: primary human endothelial cells (HUVEC); actives raise or lower the signal
In short: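 HUVEC, 3C conditions; compound 24 h; thrombomodulin by ELISA; bidirectional curve fit vs DMSO baseline; parallel SRB total-protein staining for cytotoxicity.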

[19] = read-out: Urokinase-type plasminogen activator receptor (uPAR), PLAUR (gene 5329); assay: BSK_4H_uPAR: BioMAP Diversity Plus: 4H Assay for Urokinase-type plasminogen activator receptor (uPAR) Biomarker Activity (AID 2283030); settings: primary human endothelial cells (HUVEC); actives raise or lower the signal
In short: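 Endpoint derived via bidirectional curve fitting against DMSO baseline; readout was ELISA detection of uPAR on umbilical vein endothelial cells at 24 h post-treatment, with SRB-stained parallel cultures assessing cytotoxicity.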

[20] = read-out: Vascular endothelial growth factor receptor 2 (Homo sapiens) (UniProt P35968); assay: BSK_4H_VEGFRII: BioMAP Diversity Plus: 4H Assay for Vascular endothelial growth factor receptor 2 (VEGFR2) Biomarker Activity (AID 2283031); settings: primary human endothelial cells (HUVEC); actives raise or lower the signal;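 on AC50: cell-surface VEGFR2 protein level quantified by ELISA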
In short: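 In this multiplexed HUVEC system, biomarker ELISA was performed after 24 h chemical exposure. Parallel SRB staining (TCA fixation, 560 nm) tracked cytotoxicity; DMSO served as baseline.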

Measured: AC50

E-selectin (Homo sapiens), sequence (P16581 whole entry, looked up): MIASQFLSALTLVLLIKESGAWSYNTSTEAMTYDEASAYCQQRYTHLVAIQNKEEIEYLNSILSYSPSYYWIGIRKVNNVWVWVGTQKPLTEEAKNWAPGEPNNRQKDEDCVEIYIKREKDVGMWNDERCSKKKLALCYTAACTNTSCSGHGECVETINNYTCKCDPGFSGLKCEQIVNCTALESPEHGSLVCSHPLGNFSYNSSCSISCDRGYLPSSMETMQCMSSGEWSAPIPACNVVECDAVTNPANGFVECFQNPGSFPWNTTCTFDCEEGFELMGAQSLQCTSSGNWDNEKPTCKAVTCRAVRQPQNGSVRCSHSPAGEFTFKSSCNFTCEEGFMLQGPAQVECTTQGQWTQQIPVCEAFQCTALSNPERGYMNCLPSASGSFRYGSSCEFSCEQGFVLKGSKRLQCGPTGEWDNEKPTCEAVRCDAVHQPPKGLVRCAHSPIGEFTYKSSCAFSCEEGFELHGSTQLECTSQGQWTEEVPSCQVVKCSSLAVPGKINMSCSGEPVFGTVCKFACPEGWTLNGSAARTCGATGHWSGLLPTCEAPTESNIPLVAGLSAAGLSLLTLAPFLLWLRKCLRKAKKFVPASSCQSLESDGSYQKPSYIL

Cc1cccc2c1ccc1ccccc12
inactive: [1] | [3] | [4] | [6] | [7] | [9] | [10] | [11] | [12] | [13] | [14] | [15] | [16] | [17] | [18] | [19] | [20]
active: [2] 22.6 µM | [5] 5.56 µM | [8] 20 µM

Cc1cc(C(=C2C=CC(=Nc3ccc(S(=O)(=O)O)cc3)C=C2)c2ccc(Nc3ccc(S(=O)(=O)O)cc3)cc2)cc(S(=O)(=O)O)c1N
inactive: [1]

Cc1ccccc1C(OCCN(C)C)c1ccccc1 (configuration not stated)
inactive: [1] | [2]

O=C1C=CC(=O)N1c1cccc(N2C(=O)C=CC2=O)c1
inactive: [1] | [2] | [3]

O=C(F)C(F)(F)C(F)(F)C(F)(F)C(F)F
inactive: [1] | [2]

C[C@]12CC[C@@H]3c4ccc(O)cc4CC[C@H]3[C@@H]1CC[C@@H]2OC(=O)CCC1CCCC1
inactive: [1]
active: [2] 169 µM

O=C(O)c1cccc(C(=O)O)n1
inactive: [1] | [2]

O=C(O)C(F)(F)OC(F)(F)C(F)(F)OC(F)(F)C(F)(F)OC(F)(F)C(F)(F)C(F)(F)C(F)(F)F
active: [2] 13.3 µM and 9.78 µM | [4] 49.6 µM and 49 µM | [5] 6.32 µM and 6.18 µM | [6] 44.8 µM and 46.6 µM | [7] 42.4 µM and 40.5 µM | [8] 45.5 µM and 50.6 µM | [9] 36.6 µM and 23.5 µM | [10] 58.2 µM and 54.8 µM | [12] 26.1 µM and 24 µM | [13] 5.81 µM and 5.41 µM | [15] 48.1 µM and 54.2 µM | [16] 47.9 µM and 52.7 µM | [17] 7.88 µM and 7.84 µM | [18] 52 µM | [19] 43.5 µM and 43.6 µM | [20] 47.7 µM
inactive: [1] | [3] | [11] | [18] | [20]

O=C(NCc1ncc(C(F)(F)F)cc1Cl)c1c(Cl)cccc1Cl
inactive: [1] | [2] | [3] | [4] | [5] | [6] | [7] | [8] | [9] | [10] | [11] | [12] | [13] | [14] | [15] | [16] | [17] | [18] | [19] | [20]

C/C=C/C(=O)C1=C(C)CCCC1(C)C
inactive: [1] | [2] | [3]

Cc1[nH]nc2c1N=C(c1ccccc1Cl)c1cc([N+](=O)[O-])ccc1N2
inactive: [1] | [2] | [3] | [6] | [9] | [10] | [11] | [13] | [18]
active: [4] 3.2 µM | [5] 7.77 µM | [7] 10.4 µM | [8] 3.12 µM | [12] 750 nM | [14] 0.645 µM | [15] 639 nM | [16] 733 nM | [17] 20.3 µM | [19] 666 nM | [20] 2.43 µM

Nc1ccn([C@@H]2O[C@H](CO)[C@@H](O)C2O)c(=O)n1 (some centres not stated)
inactive: [1] | [2]

Cc1cc(C(C)(C)C)c(O)c(C(C)(C)C)c1
active: [1] 15.6 µM and 865 nM | [2] 918 nM and 88 nM
inactive: [3]

CCCCCCCCCCCC(=O)NCCCN(C)C
inactive: [1]
